Test results taken from PubChem BioAssay (NCATS).
Results filed as inconclusive are left out. A number with no mark means an inactive call. Activity calls are given as the source filed them. The call rests on the fitted dose curve; in most records, active means well fitted curve in the direction sought with a large enough effect in the repeat runs; inconclusive means weak or mixed curves; inactive means no such curve, though single readings can be large; an effect the other way counts as inactive or inconclusive.

The compounds below were run against Cytochrome P450 2D6 (Homo sapiens) (UniProt P10635) (assay: Cytochrome P450 family 2 subfamily D member 6 (CYP2D6) small molecule antagonists: luciferase biochemical (cell-free) qHTS assay (AID 1645840)). Conditions: P450-Glo CYP2D6 enzyme, luciferin luminescence, 1 h; series mostly up to 57.4 µM; activity change, negative = inhibition: at the top concentration.
Procedure, shortened: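 P450-Glo CYP2D6 system: proluciferin substrate converted by enzyme to luciferin, read by luminescence proportional to activity. Enzyme-substrate mix with compound 10 min at room temperature, then NADPH regeneration 1 h before detection reagent.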
Further: nearly all actives have a fitted effect of over 55% in size.
On the % scale 0 is the no-effect control and ±100 the full control effect; potency means the concentration at half of the fitted maximal effect.

Sequence of Cytochrome P450 2D6 (Homo sapiens) (P10635 whole entry, looked up): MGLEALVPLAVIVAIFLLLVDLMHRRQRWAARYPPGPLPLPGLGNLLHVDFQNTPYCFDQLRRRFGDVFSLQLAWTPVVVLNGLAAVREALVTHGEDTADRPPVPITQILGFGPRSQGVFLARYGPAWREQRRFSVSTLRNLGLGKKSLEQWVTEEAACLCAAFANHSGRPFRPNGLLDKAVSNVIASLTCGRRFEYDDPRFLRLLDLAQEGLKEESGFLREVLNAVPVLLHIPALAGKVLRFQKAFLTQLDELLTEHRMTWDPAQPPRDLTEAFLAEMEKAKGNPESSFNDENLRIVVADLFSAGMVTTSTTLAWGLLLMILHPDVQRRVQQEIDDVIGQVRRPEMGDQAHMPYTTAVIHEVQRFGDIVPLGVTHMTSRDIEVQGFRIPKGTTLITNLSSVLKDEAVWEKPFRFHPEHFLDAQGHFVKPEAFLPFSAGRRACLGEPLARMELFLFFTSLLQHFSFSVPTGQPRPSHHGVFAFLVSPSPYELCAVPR

Row | Structure (SMILES) | activity change, negative = inhibition | Potency
1 | Nc1ccc(C(=O)OCC(O)CO)cc1 (stereo not drawn) | 4.23% | –
2 | O=C(O)CCCC[P+](c1ccccc1)(c1ccccc1)c1ccccc1 | 21.8% | –
3 | CC(C)(Oc1ccc(Cl)cc1)C(=O)OCCCOC(=O)C(C)(C)Oc1ccc(Cl)cc1 | 0.42% | –
4 | CC(=O)Nc1ccc(S(=O)(=O)Nc2cc(C)on2)cc1 | -2.01% | –
5 | CO[C@@H]1[C@@H](OC)[C@H](C)[C@@](O)(CC(=O)O)O[C@H]1[C@H](C)[C@H]1O[C@@]2(CC[C@@](C)([C@H]3CC[C@@](C)([C@@H]4O[C@@H]([C@H]5O[C@](C)(O)[C@H](C)C[C@@H]5C)C[C@@H]4OC4C[C@H](OC)[C@@H](OC)[C@H](C)O4)O3)O2)C[C@H](O)[C@H]1C (stereo partly drawn) | -0.3% | –
6 | O=C(Oc1ccccc1)c1cccc(C(=O)Oc2ccccc2)c1 | – | 30.7 µM (active)
7 | CC(=O)O[C@@H]1CC2C3CCc4cc(OC(=O)c5ccccc5)ccc4C3CCC2(C)[C@H]1OC(C)=O (stereo partly drawn) | 4.33% | –
8 | O=C(O)Cn1cnnn1 | 3.35% | –
9 | CN=C(N)NC(=O)Nc1c(C)cccc1C | 3.19% | –
10 | CN1N=C(C(N)=O)CCC1=O | 1.42% | –
11 | C=CCOc1cc(Cl)ccc1C(=O)NCCN(CC)CC | – | 0.275 µM (active)
12 | Cc1ccccc1C(=O)N1CC/C(=N\OS(=O)(=O)O)c2ccc(Cl)cc21 | 4.21% | –
13 | Nc1ccc(O)cc1 | – | 6.17 µM (active)
14 | CCS(=O)(=O)c1ccc(OC)c(C(=O)OC)c1 | -2.89% | –
15 | O=C1c2ccccc2CCc2ccccc21 | 7.87% | –
16 | C#Cc1ccc(-c2ccccc2F)cc1 | – | 15.1 µM (active)
17 | COCCc1ccccn1 | 5.33% | –
18 | OCCCc1ccccc1 | 6.78% | –
19 | O=C(O)c1[nH]n(-c2ccc(S(=O)(=O)O)cc2)c(=O)c1N=Nc1ccc(S(=O)(=O)O)cc1 | -22.5% | –
20 | CCCCCCCCCCCCCC[N+](C)(C)C | – | 3.09 µM (active)

Row | Structure (SMILES) | activity change, negative = inhibition | Potency
21 | CCCCC(O)/C=C(C)/C=C/C=C/C(=O)N1CCCC1=O (stereo not drawn) | 3.23% | –
22 | C=C(C)C(=O)OCC(O)CO (stereo not drawn) | 8.77% | –
23 | CN(C)CCCOC1(Cc2ccccc2)CCCCCC1 | – | 2.19 µM (active)
24 | O=C(CCCl)NCCc1ccccc1 | -15.7% | –
25 | CCOc1ncc(F)c(=O)[nH]1 | -18.3% | –
26 | COc1cc(NS(=O)(=O)c2ccc(N)cc2)nc(C)n1 | 8.04% | –
27 | Cc1cccc(OCC(O)CNC(C)(C)C)c1C (stereo not drawn) | – | 11 µM (active)
28 | O=C1CC[C@H](C(=O)N2CCCCC2)N1 | 7.9% | –
29 | Cc1cc(=O)oc2cc(O[C@@H]3SC[C@@H](O)[C@H](O)[C@H]3O)ccc12 | -0.665% | –
30 | CN1Cc2cc(C(=O)N3CCC(C4CCNCC4)CC3)ccc2N[C@@H](CC(=O)O)C1=O | 10.6% | –
31 | COc1ccc(CCC(C)=O)cc1 | 1.36% | –
32 | CC(=O)OC[C@H]1O[C@@H](OC(C)=O)[C@H](OC(C)=O)[C@@H]1OC(C)=O | -3.66% | –
33 | CN(C)CCN(Cc1ccsc1)c1ccccn1 | – | 6.92 µM (active)
34 | CCN1CCCC1CN (stereo not drawn) | 14.5% | –
35 | CCCC(=O)O[C@]1(C(=O)CC)CC[C@H]2[C@@H]3CCC4=CC(=O)CC[C@]4(C)[C@H]3[C@@H](O)C[C@@]21C | – | 12.3 µM (active)
36 | OCc1c[nH]c2ccccc12 | – | 25.2 µM (active)
37 | NCC[C@H](O)C(=O)N[C@@H]1C[C@H](N)[C@@H](O[C@H]2O[C@H](CN)[C@@H](O)[C@H](O)[C@@H]2O)[C@H](O)[C@@H]1O[C@H]1O[C@H](CO)[C@@H](O)[C@H](N)[C@@H]1O | 10.7% [at 0.91 µM] | –
38 | O=C1CC2(CCCC2)CC(=O)N1 | -2.3% | –
39 | CCC(C(=O)NC(=O)NC(C)=O)c1ccccc1 (stereo not drawn) | 9.54% | –

These compounds were tested against Cytochrome P450 2C9 (Homo sapiens) (UniProt P11712) (assay: Cytochrome P450 family 2 subfamily C member 9 (CYP2C9) small molecule antagonists: luciferase biochemical (cell-free) qHTS assay (AID 1645842)). Conditions: P450-Glo CYP2C9 enzyme assay, luciferin luminescence; series mostly up to 57.4 µM; activity change, negative = inhibition: at the top concentration.
Procedure, shortened: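 P450-Glo CYP2C9 system: proluciferin substrate with enzyme in mix containing 0.4% BSA, 10 min at room temperature, then NADPH regeneration solution added and incubated 1 h at 37C. Detection reagent stopped reaction; luminescence read after 20 min as RLU.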

Sequence of Cytochrome P450 2C9 (Homo sapiens) (P11712 whole entry, looked up): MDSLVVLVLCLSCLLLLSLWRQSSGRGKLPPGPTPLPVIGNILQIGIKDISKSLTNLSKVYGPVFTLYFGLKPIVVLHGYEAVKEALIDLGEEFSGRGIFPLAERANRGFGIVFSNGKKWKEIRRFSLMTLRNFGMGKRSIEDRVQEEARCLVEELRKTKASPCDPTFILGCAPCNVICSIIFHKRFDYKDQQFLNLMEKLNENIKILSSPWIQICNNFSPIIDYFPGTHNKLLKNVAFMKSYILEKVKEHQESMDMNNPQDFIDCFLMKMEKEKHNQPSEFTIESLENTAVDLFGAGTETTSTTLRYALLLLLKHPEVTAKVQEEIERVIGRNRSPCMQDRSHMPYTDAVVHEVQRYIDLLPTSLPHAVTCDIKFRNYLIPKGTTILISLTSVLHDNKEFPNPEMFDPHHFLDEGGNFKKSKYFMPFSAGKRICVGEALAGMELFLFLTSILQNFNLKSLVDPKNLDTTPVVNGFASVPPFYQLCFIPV

Row | Structure (SMILES) | activity change, negative = inhibition | Potency
40 | Nc1ccc(C(=O)OCC(O)CO)cc1 (stereo not drawn) | -8.29% | –
41 | O=C(O)CCCC[P+](c1ccccc1)(c1ccccc1)c1ccccc1 | 7.76% | –
42 | CC(C)(Oc1ccc(Cl)cc1)C(=O)OCCCOC(=O)C(C)(C)Oc1ccc(Cl)cc1 | – | 7.76 µM (active)
43 | CC(=O)Nc1ccc(S(=O)(=O)Nc2cc(C)on2)cc1 | 5.58% | –
44 | CO[C@@H]1[C@@H](OC)[C@H](C)[C@@](O)(CC(=O)O)O[C@H]1[C@H](C)[C@H]1O[C@@]2(CC[C@@](C)([C@H]3CC[C@@](C)([C@@H]4O[C@@H]([C@H]5O[C@](C)(O)[C@H](C)C[C@@H]5C)C[C@@H]4OC4C[C@H](OC)[C@@H](OC)[C@H](C)O4)O3)O2)C[C@H](O)[C@H]1C (stereo partly drawn) | 9.15% | –
45 | O=C(Oc1ccccc1)c1cccc(C(=O)Oc2ccccc2)c1 | – | 6.48 µM (active)
46 | CC(=O)O[C@@H]1CC2C3CCc4cc(OC(=O)c5ccccc5)ccc4C3CCC2(C)[C@H]1OC(C)=O (stereo partly drawn) | 1.5% | –
47 | O=C(O)Cn1cnnn1 | 3.21% | –
48 | CN=C(N)NC(=O)Nc1c(C)cccc1C | 10.8% | –
49 | CN1N=C(C(N)=O)CCC1=O | 12.2% | –
50 | C=CCOc1cc(Cl)ccc1C(=O)NCCN(CC)CC | -11.4% | –
51 | Cc1ccccc1C(=O)N1CC/C(=N\OS(=O)(=O)O)c2ccc(Cl)cc21 | – | 8.71 µM (active)
52 | Nc1ccc(O)cc1 | – | 15.5 µM (active)
53 | CCS(=O)(=O)c1ccc(OC)c(C(=O)OC)c1 | 69.4% | –
54 | O=C1c2ccccc2CCc2ccccc21 | 0% | –
55 | C#Cc1ccc(-c2ccccc2F)cc1 | – | 12 µM (active)
56 | COCCc1ccccn1 | 7.26% | –
57 | OCCCc1ccccc1 | 1.46% | –
58 | O=C(O)c1[nH]n(-c2ccc(S(=O)(=O)O)cc2)c(=O)c1N=Nc1ccc(S(=O)(=O)O)cc1 | -20% | –
59 | CCCCCCCCCCCCCC[N+](C)(C)C | -29.4% | –

Row | Structure (SMILES) | activity change, negative = inhibition | Potency
60 | CCCCC(O)/C=C(C)/C=C/C=C/C(=O)N1CCCC1=O (stereo not drawn) | -14.9% | –
61 | C=C(C)C(=O)OCC(O)CO (stereo not drawn) | 2.95% | –
62 | CN(C)CCCOC1(Cc2ccccc2)CCCCCC1 | 5.43% | –
63 | O=C(CCCl)NCCc1ccccc1 | 5.19% | –
64 | CCOc1ncc(F)c(=O)[nH]1 | 14.4% | –
65 | COc1cc(NS(=O)(=O)c2ccc(N)cc2)nc(C)n1 | 0.513% | –
66 | Cc1cccc(OCC(O)CNC(C)(C)C)c1C (stereo not drawn) | 6.91% | –
67 | O=C1CC[C@H](C(=O)N2CCCCC2)N1 | 0.791% | –
68 | Cc1cc(=O)oc2cc(O[C@@H]3SC[C@@H](O)[C@H](O)[C@H]3O)ccc12 | 17.2% | –
69 | CN1Cc2cc(C(=O)N3CCC(C4CCNCC4)CC3)ccc2N[C@@H](CC(=O)O)C1=O | -0.311% | –
70 | COc1ccc(CCC(C)=O)cc1 | 1.28% | –
71 | CC(=O)OC[C@H]1O[C@@H](OC(C)=O)[C@H](OC(C)=O)[C@@H]1OC(C)=O | 13.4% | –
72 | CN(C)CCN(Cc1ccsc1)c1ccccn1 | 11.1% | –
73 | CCN1CCCC1CN (stereo not drawn) | 2.87% | –
74 | CCCC(=O)O[C@]1(C(=O)CC)CC[C@H]2[C@@H]3CCC4=CC(=O)CC[C@]4(C)[C@H]3[C@@H](O)C[C@@]21C | – | 17.4 µM (active)
75 | OCc1c[nH]c2ccccc12 | – | 7.31 µM (active)
76 | NCC[C@H](O)C(=O)N[C@@H]1C[C@H](N)[C@@H](O[C@H]2O[C@H](CN)[C@@H](O)[C@H](O)[C@@H]2O)[C@H](O)[C@@H]1O[C@H]1O[C@H](CO)[C@@H](O)[C@H](N)[C@@H]1O | 1.19% [at 0.91 µM] | –
77 | O=C1CC2(CCCC2)CC(=O)N1 | 17.4% | –
78 | CCC(C(=O)NC(=O)NC(C)=O)c1ccccc1 (stereo not drawn) | 3.98% | –
